# KAT2A inh = qHTS Assay for Inhibitors of GCN5L2; GCN5L2 HAT assay, ThioGlo1 CoA-SH fluorescence; Potency, µM (series often up to 58.9 µM), without a hit: at the highest dose activity change, negative = inhibition, most hits filed as inhibitors; 0.21% of 390,000 active; AID 504327, 2011
#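 Enzyme at 20nM final was mixed with library compounds for 15 min at room temperature. Peptide H3(1-25) at 75uM, acetyl-CoA at 70uM and ThioGlo1 at 50uM were then added. Plates were read immediately and after 20 min (Ex340nm/Em540nm).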
# PLK1 PBD block = qHTS for Inhibitors of PLK1-PDB (polo-like kinase 1 - polo-box domain): Primary Screen | AID 720504, 2013 | Potency, µM, inactives show max response, negative = inhibition, usual class: inhibitors | 2.8% of 360,000 active | Plk1 PBD binding of FITC phosphopeptide, fluorescence polarization | Serine/threonine-protein kinase PLK1 (Homo sapiens), P53350; further: series mostly up to about 57 µM; nearly all actives have a fitted effect of over 65% in size
# DT40 TDP1 no CPT = qHTS for Inhibitors of human tyrosyl-DNA phosphodiesterase 1 (TDP1): qHTS in cells in absence of CPT; Potency, µM (doses to about 46.2 µM), for inactives: top-dose activity change, negative = growth inhibition, usual class: inhibitors; AID 686978, 2013; 15% of 420,000 active; DT40 Tdp1-/- hTDP1 cells, no CPT, ATP luminescence, 48 h; further: nearly all actives have a fitted effect of over 55% in size
#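 A cellular qHTS used chicken DT40 cells lacking endogenous Tdp1 but carrying stably transfected human TDP1. Compounds were applied without camptothecin, and cell growth kinetics were judged by ATP-dependent luminescence after ≥48 hr.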
# VDR inh = Inhibitors of the vitamin D receptor (VDR): qHTS; VDR-SRC2-3 peptide fluorescence polarization, 2 h; Potency, µM, for inactives: max response, negative = inhibition, most hits filed as inhibitors; 0.93% of 400,000 active; AID 504847, 2011
#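 After 23 nl compound addition and a short centrifugation, plates sat for 2 hours at ambient temperature; polarization of fluorescence then indicated loss of VDR binding to peptide SRC2-3.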
# TDP1 inh = qHTS Assay for Inhibitors of Tyrosyl-DNA Phosphodiesterase (TDP1); Tyrosyl-DNA phosphodiesterase 1 (Homo sapiens), Q9NUW8; recombinant TDP1, AlphaScreen DNA substrate cleavage; Potency, µM (highest dose often 130 µM), for the others: at the top dose activity change, negative = inhibition, usual class: inhibitors; 0.28% of 350,000 active; AID 485290, 2010; further: nearly all actives have a fitted effect of over 40% in size
#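 E. coli-derived human Tdp1, 1 nM final. Cpd preinc 15 min RT; substrate 15 nM final, 5 min RT; AS bead mix 10 ug/ml final, 10 min RT. Signal loss = tyrosine-FITC cleavage. No-enzyme wells = max signal.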
# TDP1 cell CPT = qHTS for Inhibitors of human tyrosyl-DNA phosphodiesterase 1 (TDP1): qHTS in cells in presence of CPT; chicken DT40 Tdp1-/-;hTDP1 cells + 20 nM CPT, ATP luminescence, 48 h; Potency, µM (titrated, usually from 46.2 µM), without a hit: top-dose activity change, negative = growth inhibition, hits mostly inhibitors; 12% of 420,000 active; AID 686979, 2013; further: nearly all actives have a fitted effect of over 55% in size
#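 Chicken DT40 Tdp1-/- cells complemented with human TDP1, 400 cells/well, exposed to compounds plus 20 nM camptothecin for at least 48 h at 37 C; viability read as ATP content by CellTiter-Glo luminescence.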
# The depositor's hits bear a star; ? = inconclusive; . = not tested or not shown; [ ] = another dose, or the depositor's remark. This is a sample that favours compounds with a hit; in the whole collection about 18% have one here. The call rests on the fitted dose curve; in most records, active means well fitted curve in the direction sought with a large enough effect; inconclusive means small, poorly fitted or top-dose-only effect, or another doubt; inactive means no such curve, though single readings can be large; an effect the other way counts as inactive or inconclusive. On the % scale 0 is the no-effect control and ±100 the full control effect; potency means the concentration at half of the fitted maximal effect.
SMILES,KAT2A inh,PLK1 PBD block,DT40 TDP1 no CPT,VDR inh,TDP1 inh,TDP1 cell CPT
CC(=O)N1CCc2cc(CNC(=O)Cc3ccc(F)cc3)ccc21,1%,.,-25%,4%,0%,-18%
O=C(NCc1ccccn1)c1nn(-c2ccccc2Cl)nc1CO,-7%,.,-1%,-1%,7%,-10%
CCOC(=O)c1cc(C#N)c(N2CCN(C(=O)c3cccc(C(F)(F)F)c3)CC2)nc1C(F)(F)F,-5%,-1%,15µM*,-9%,-1%,?
N=c1c(C(=O)NCC2CCCO2)cc2c(=O)n3ccccc3nc2n1Cc1ccccc1Cl (stereo not drawn),-4%,?,1.3µM*,17%,1%,1.5µM*
COc1ccccc1-c1cnc(C(O)c2cccc(F)c2)[nH]1 (stereo not drawn),.,-2%,-28%,.,.,-20%
COC(=O)c1ccccc1-c1ccc(/C=N/Nc2nc(N3CCCC3)nc(N3CCCC3)n2)o1,-26%,2%,23µM*,-6%,-4%,?
COc1ccccc1-c1nnc2sc(-c3ccc(N(C)C)cc3)nn12,-1%,-7%,0.082µM*,-13%,0%,0.0073µM*
COc1ccc(Cn2cc(CN3CC(N4CC=CC4)CS3(=O)=O)nn2)cc1 (stereo not drawn),.,-2%,-12%,.,.,-4%
C[N+]1(CC(=O)c2ccc(I)cc2)CCCc2ccccc21 (stereo not drawn),.,.,7.1µM*,.,.,7.9µM*
COc1ccccc1Cc1c(-c2ccc(Cl)cc2)nc2c(Cl)cc(C(F)(F)F)cn12,.,-8%,-10%,.,.,-12%
COc1ccc(CNC(=O)c2cc(-c3cccs3)nc3ccccc23)c(OC)c1,-6%,.,?,1%,-2%,2.6µM*
COc1ccc(CNC(=O)C[C@H]2C[C@H](C(=O)N3CCCCC3)[C@@]3(CCc4ccccc4)c4[nH]c5ccc(Cl)cc5c4CCN3C2=O)cc1OC,-12%,0%,10µM*,3%,-1%[56.1 µM],10µM*
N#CC1(NC(=O)CSc2nnc(-c3ccccc3F)o2)CCCCC1,1%,?,-14%,-1%,-7%,-9%
O=C1C(=C(c2ccccc2)N2CCOCC2)Cc2ccccc21,.,-18%,0.82µM*,.,.,1.2µM*
CC1CCc2c(sc(NC(=O)c3cc(-c4cccc(Cl)c4)on3)c2C(N)=O)C1 (stereo not drawn),-4%,.,-5%,7%,8%,-8%
COCCCNC(=O)c1c(N)n(/N=C/c2cccnc2)c2nc3ccccc3nc12,-4%,3%,6.5µM*,0%,7%,?
CCc1noc(C)c1C(=O)NC1CC(C)(C)Cc2c1cnn2-c1ccccc1 (stereo not drawn),?,.,.,.,1%,.
COc1ccc(NS(=O)(=O)c2cccc(C(=O)N3CCCCCC3)c2)cc1,-4%,-9%,-20%,-2%,0%,-20%
CCC(C)c1ccc(NC(=S)Nc2ccc(OC)cc2)cc1 (stereo not drawn),3%,-3%,16µM*,?,1%,23µM*
COC(=O)CCCn1cc(CN2CC(N3CCCC3)CS2(=O)=O)nn1 (stereo not drawn),.,-3%,0%,.,.,-2%
COc1cc2nc(N3CCCN(C)CC3)nc(Nc3ccncc3)c2cc1OC,.,.,7.9µM*,.,.,3.2µM*
O=C(O)c1ccc(SCc2ccccc2)nc1,.,-2%,-6%,-18%,.,6%
CCOC(=O)C(NC(=O)Nc1ccc(C(N)=O)cc1)(c1ccccc1)C(F)(F)F (stereo not drawn),-1%,-4%,9%,-14%,0%,7%
O=C(O)Cn1nnc(-c2ccc(OCc3cccc(C(F)(F)F)c3)cc2)n1,-12%,.,-2%,6%,7%,-3%
COc1ccc(NC(=O)Nc2cccs2)cc1Cl,-7%,-11%,23µM*,-26%,8%,?
SMILES,KAT2A inh,PLK1 PBD block,DT40 TDP1 no CPT,VDR inh,TDP1 inh,TDP1 cell CPT
O=[N+]([O-])c1cc(CN2CCN(c3cccc(C(F)(F)F)c3)CC2)c2cccnc2c1O,-27%,?,1.5µM*,-10%,12%,0.92µM*
CCN(CCC(=O)Nc1ccc(Br)c(C)c1)Cc1ccccc1,2%,-7%,29µM*,-8%,7%,?
CCOC(=O)c1c(C)[nH]c(C)c1S(=O)(=O)N1CCC(C(=O)N2CCN(c3ccc(F)cc3)CC2)CC1,-9%,.,-21%,-3%,3%,-26%
CCN(C(=O)CSc1ccc(S(=O)(=O)N2CCOCC2)cn1)c1ccccc1,-5%,-4%,16µM*,-16%,0%[56.1 µM],?
COC(=O)C(CSCc1ccccc1)NC(=O)CSc1nc(C)cc(=O)[nH]1 (stereo not drawn),-10%,27µM*,-10%,15%,0%,1%
COc1ccc(C(=O)N/N=C/c2ccc(N3CCOCC3)s2)cc1OC,-5%,-12%,?,-6%,1%,-24%
CCOC(=O)c1cccc(NC(=O)c2cc3ccccn3n2)c1,-6%,.,?,16%,5%,?
Oc1c(N=NC(=S)Nc2ccccc2F)c2ccccc2n1Cc1ccc(F)cc1,-6%,?,2.3µM*,-3%,14%,5.2µM*
CCOC(=O)Cc1ccc(NC(=O)N2CC(C)Oc3ccc(Cl)cc32)cc1 (stereo not drawn),-1%,.,?,5%,-1%,16µM*
Cc1cccc(CNC(=O)c2ccc(NC(=O)C3=CSCCO3)cc2)c1,-9%,27µM*,?,?,1%,?
CC1CCC(NC(=O)CCS(=O)(=O)c2ccc3c(c2)NC(=O)CS3)CC1 (stereo not drawn),-16%,-4%,10%,-15%,-3%,-15%
O=C1C=C(c2cccc(Br)c2)C[C@@H](c2ccc3c(c2)OCO3)C1,-11%,5%,23µM*,2%,3%,?
COc1ccc(C(=O)Cc2ccc(OC)c(OC)c2)cc1,-1%[0.501 µM],-4%,-21%,0%,7%,-28%
